# Source: PubChem BioAssay
# ADAM17 inh: ADAM17 inhibition, QFRET primary screen. inhibition, % at 6.95 µM. P78536. 370,000 compounds, 0.83% hits. recombinant ADAM17, EDANS/DABCYL FRET peptide cleavage;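 active = inhibition above the mean of compounds lying between control limits plus 3 SD, set per campaign, cut at about 8.5% in these data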
# Pemphigus Ab inh: human desmoglein-3 autoantibody binding inhibition | P32926 | DSG3-coupled beads, scFv-anti-DSG3-GFP binding, flow cytometry; hits give low values | binding (percent of control), % at 10 µM | 310,000 compounds, 0.48% hits | AID 588358;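 active = binding more than 3 SD below its plate's average and above zero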;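 note: hits lower antibody fragment binding to DSG3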
# Target sequence (P32926 whole entry, looked up, the tested form may be a part): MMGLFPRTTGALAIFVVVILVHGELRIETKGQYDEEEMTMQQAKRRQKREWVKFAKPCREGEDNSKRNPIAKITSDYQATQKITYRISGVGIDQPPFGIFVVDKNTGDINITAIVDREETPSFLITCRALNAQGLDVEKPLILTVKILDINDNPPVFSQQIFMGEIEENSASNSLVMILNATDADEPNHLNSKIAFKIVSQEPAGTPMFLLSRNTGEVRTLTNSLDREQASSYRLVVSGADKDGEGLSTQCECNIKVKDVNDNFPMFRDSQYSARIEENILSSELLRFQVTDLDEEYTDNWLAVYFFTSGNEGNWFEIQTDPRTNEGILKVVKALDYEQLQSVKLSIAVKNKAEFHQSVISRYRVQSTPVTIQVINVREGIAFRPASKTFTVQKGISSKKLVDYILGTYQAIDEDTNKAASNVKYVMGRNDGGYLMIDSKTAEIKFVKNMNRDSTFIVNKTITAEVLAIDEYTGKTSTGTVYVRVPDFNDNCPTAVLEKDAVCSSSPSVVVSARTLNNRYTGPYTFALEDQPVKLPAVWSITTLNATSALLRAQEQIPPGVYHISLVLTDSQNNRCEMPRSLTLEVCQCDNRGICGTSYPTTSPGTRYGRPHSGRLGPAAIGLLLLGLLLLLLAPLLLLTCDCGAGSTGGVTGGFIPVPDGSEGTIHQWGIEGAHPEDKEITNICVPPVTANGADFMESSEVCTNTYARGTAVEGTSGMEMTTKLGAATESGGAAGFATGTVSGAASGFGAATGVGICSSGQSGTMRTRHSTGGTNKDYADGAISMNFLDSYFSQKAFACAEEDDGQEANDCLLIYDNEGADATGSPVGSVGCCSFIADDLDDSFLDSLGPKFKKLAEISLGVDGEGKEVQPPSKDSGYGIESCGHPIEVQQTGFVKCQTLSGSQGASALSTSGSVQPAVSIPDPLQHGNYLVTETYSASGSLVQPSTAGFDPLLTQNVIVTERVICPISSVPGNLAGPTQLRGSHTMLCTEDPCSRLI
# rCAG binder: r(CAG) repeat RNA binding; inhibition, % at 3 µM; TO-PRO-1 dye displacement fluorescence; AID 651821; 370,000 compounds, 1.3% hits;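 active = inhibition above the plate cutoff, the mean of all test compounds on that plate plus 3 SD, cut at about 35% in these data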;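 note: higher means more dye released from RNA so lower well fluorescence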
# MPTP block: blocks calcium-induced mitochondrial swelling; isolated mouse mitochondria, Ca2+ swelling absorbance, 30 min; inhibition, % at 10 µM; 360,000 compounds, 1.4% hits;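 active = inhibition of 50% or more, scaled per plate between neutral and stimulator controls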
# ADAM10 inh: inhibits human ADAM10; O14672; recombinant ADAM10, EDANS/DABCYL FRET peptide cleavage, 3 h; inhibition, % at 7 µM; 370,000 compounds, 0.62% hits; AID 720582;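 active = inhibition above a per-campaign cutoff equal to the mean of compounds falling between control-based bounds plus 3 SD, cut at about 20% in these data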
# KLK7 zymogen act: activators of human kallikrein-7 zymogen. activation, % at 7 µM. 370,000 compounds, 0.9% hits. purified proKLK7, EDANS-DABCYL substrate fluorescence; 100% is mature enzyme control, 0% vehicle. P49862;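 active = activation above the mean of all tested compounds plus 3 SD, computed per campaign excluding outliers beyond control limits, cut at about 13% in these data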
# proKLK7 act conf: proKLK7 activation, confirmation; activation, % at 7 µM; 3,200 compounds, 68% hits; purified proKLK7, EDANS-DABCYL substrate fluorescence; scaled: vehicle 0, mature enzyme 100; AID 686949; shares compounds with KLK7 zymogen act;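 active = activation, as change over the incubation, above the mean of all tested compounds plus 3 SD, cut at about 13% in these data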
# EDANS interfere: fluorescence interference counter-screen for KLK7 activators; shares compounds with KLK7 zymogen act; EDANS-DABCYL substrate fluorescence interference, no enzyme, 4 h; solvent 0%, active enzyme control 100%; activation, % at 7 µM; 3,200 compounds, 80% hits;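 active = activation above the all-compound mean plus 3 SD, ignoring values outside control-based bounds, cut at about 4.8% in these data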;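 note: value is the 4 h activation minus the activation read at time zero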
# EDANS interf: optically interferes with EDANS-DABCYL fluorescence, kallikrein-7 activator counter-screen; EDANS-DABCYL peptide fluorescence interference, no enzyme; EC50, µM; 250 compounds, 20% hits; shares compounds with KLK7 zymogen act;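 active = compounds that raise the fluorescence signal in this interference counterscreen, with EC50 at or below 10 µM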;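 note: intact quenched peptide substrate alone read at 355 nm excitation and 520 nm emission; signal is fluorescence gain from T0 to T4 after four hours at room temperature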
# Numbers stand for hits; - = inactive; . = not tested or not shown. In the library only some 4.7% were active in any assay of this set; here they are far more common.
SMILES,ADAM17 inh,Pemphigus Ab inh,rCAG binder,MPTP block,ADAM10 inh,KLK7 zymogen act,proKLK7 act conf,EDANS interfere,others
Cc1ccc(C(=O)NCCN2C3=NC[C@H](C(C)C)N3C[C@H]2Cc2ccc(O)cc2)cc1Br,-,-,-,-,-,-,.,.,
Cc1cccc2c1-c1sc(C(=O)NCCCN3CCC(C)CC3)cc1CO2,-,-,-,-,-,49,64,65,
CCOC(=O)c1cn[nH]c1NC(=S)Nc1ccc(OC)cc1,-,-,-,-,-,-,.,.,
Cc1cc2nc(-c3ccc(SCc4ccccn4)nc3)[nH]c2cc1C,-,-,-,-,-,126.8,24.9,15.8,EDANS interf=-
C[C@H]1CN=C2N(CCNC(=O)CCC3CCCCC3)[C@H](Cc3ccc(O)cc3)CN21,-,-,-,-,-,-,.,.,
O=C1c2ccccc2NC(c2ccc(F)cc2)N1Cc1ccco1 (centres undefined),-,-,-,-,-,15,-,19,
CCCCCCCCNS(=O)(=O)CC1NCc2ccc(C)cc21 (centres undefined),-,.,-,.,-,-,.,.,
CN1CCCC1CCNc1ccc2c(=O)c3ccccc3oc2c1 (centres undefined),-,-,-,-,-,76,72,80,
COC1=CC(=O)c2nc(Cl)ccc2C1=O,-,.,-,-,-,92.2,161.0,160.8,
CC(=O)Oc1ccc2c(=O)c(N3C(=O)c4ccccc4C3=O)c(C)oc2c1,-,-,-,-,-,151,166,164,
COc1ccc(CN2C[C@]3(C=C(C)Cn4c(=O)n(-c5ccccc5)c(=O)n43)N(C(=O)OCc3ccccc3)C2=NC(=O)c2ccccc2)c(OC)c1,-,.,-,.,-,-,.,.,
O=C1Nc2ccccc2/C1=C/c1cnc(-c2ccccc2)[nH]1,-,-,-,-,-,20.1,40.0,53.6,
COc1ccc2cc(-c3nc4ccccc4n3C)c(=O)oc2c1,-,-,-,-,-,22.1,38.8,34.8,
Cc1cc(Cl)c(S(N)(=O)=O)cc1OCC(=O)NC1CCCCC1,-,.,-,-,-,-,.,.,
CC(=O)Nc1ccc2cc3ccc(NC(C)=O)cc3nc2c1,-,-,-,-,-,17.3,34.2,44.2,
COC(=O)c1ccc2c(CCO)c[nH]c2c1,-,-,-,-,-,16,-,12,
COC(=O)C1=CN(CC2CCCO2)C=C(C(=O)OC)C1c1cc(OC)c(OC)c(OC)c1 (centres undefined),-,-,-,-,-,16,-,-,
COc1ccc(C2C(C(=O)N3CCOCC3)=C(C)NC3=C2C(=O)CC(C)(C)C3)c(OC)c1 (centres undefined),-,.,-,-,-,18,31,20,EDANS interf=-
CSc1nc2ncc3c(n2n1)CC1c2ccccc2CCN1C3=O (centres undefined),-,-,-,-,-,-,.,.,
CN(CCN1CCOCC1)C(=O)C1CCC(=O)N(Cc2ccc(Cl)cc2)C1 (centres undefined),-,-,-,-,-,-,.,.,
COc1ccc(Oc2c(-c3ccc(O)cc3O)n[nH]c2C)cc1,-,-,-,-,-,-,.,.,
COc1cccc(Oc2c(C)oc3c(CN4CCCC4)c(O)ccc3c2=O)c1,-,-,-,-,-,75,74,78,
COc1ccc(N2CCN(C(=O)CNC(=O)c3ccccc3Cl)CC2)cc1,-,-,-,-,-,-,.,.,
O=C1c2cnc3ncnn3c2CC2c3ccccc3CCN12 (centres undefined),-,-,-,-,-,100.9,195.5,178.9,
CCN(C(=O)COC(=O)C1=COCCO1)c1ccccc1,-,-,-,-,-,-,.,.,
SMILES,ADAM17 inh,Pemphigus Ab inh,rCAG binder,MPTP block,ADAM10 inh,KLK7 zymogen act,proKLK7 act conf,EDANS interfere,others
COC(=O)c1cc2c(c3c4cc(F)ccc4n(S(=O)(=O)c4ccc(C)cc4)c13)C(=O)N(Cc1ccccc1OC)C2,-,.,-,.,-,-,.,.,
O=C(NCc1ccccc1)c1onc(CSc2ccc(Cl)cc2)c1C(=O)NCc1ccccc1,-,-,-,-,-,-,.,.,
Cc1ccc(SCC(=O)OCC(=O)NCCc2ccc(S(N)(=O)=O)cc2)c(C)c1,-,.,-,-,-,-,.,.,
COc1cc(/C=C/c2nc3ccccc3c(=O)[nH]2)ccc1O,-,-,-,-,-,17,-,-,
COc1ccc(NC(=O)C2(C)Cc3c(-c4ccc(N(C)C)cc4)ccnc3O2)cc1OC (centres undefined),-,.,-,-,-,-,.,.,
CN1CCN(C(=O)c2cccc(-c3cnc4cnc(-c5ccccc5Oc5ccccc5)cn34)c2)CC1,-,.,-,-,-,-,.,.,
CC(O)[C@H]1CNCCN1CCc1cccc2ccccc12 (some centres undefined),-,-,-,-,-,-,.,.,
NC(=O)[C@@H]1CCCN1C(=O)[C@@H](Cc1ccccc1)NC(=O)[C@H]1O[C@@H](n2ccc(N)nc2=O)[C@H](O)[C@@H]1O,-,.,-,.,-,-,.,.,
COC(=O)[C@]12C[C@H](CC(=O)NCc3cccc(C(F)(F)F)c3)C(=O)N(Cc3ccc(Cl)cc3Cl)C1=C[C@H](COCc1ccccc1)O[C@@H]2C,-,.,-,.,-,-,.,.,
CC(=O)Oc1ccc2c(=O)c(-c3ccccc3)coc2c1,-,-,-,-,-,89.6,274.1,247.1,
CC1CCCN(CCCNC(=O)c2cc3c(s2)-c2ccccc2OC3)C1 (centres undefined),-,-,-,-,-,43,63,78,
N#C/C(=C\c1c[nH]c2ccccc12)C(=O)NC1CCCC1,-,-,-,-,-,-,.,.,
COc1ccccc1-c1coc2c(CN3CCOCC3)c(O)ccc2c1=O,-,-,-,-,-,159,66,58,
COc1cccc(CNC(=O)[C@H]2CCCN2C(=O)[C@H]2CCCN2C(=O)c2cccc(F)c2)c1,-,.,-,.,-,-,.,.,
CCN1CCN(c2cc(C)c3cc(NC(=O)c4ccc(C)c(C)c4)ccc3n2)CC1,-,-,-,-,-,29.3,30.3,23.9,EDANS interf=-
CC1(C)Cc2c(cnn2-c2ccc(F)cc2)C(NC(=O)CCC(F)(F)F)C1 (centres undefined),-,-,-,-,-,-,.,.,
CCc1nnc(NC(=O)c2ccc(S(=O)(=O)N3CCCC(C)C3)cc2)s1 (centres undefined),-,-,-,-,-,-,.,.,
CCOC(=O)c1nc2nc(-c3cccs3)cc(C(F)(F)F)n2n1,-,-,-,-,-,62,65,62,
CCNc1nc(C23CC4CC(CC(C4)C2)C3)cs1,-,-,-,-,-,-,.,.,
CCN(C(=O)COC(=O)c1cccc(S(=O)(=O)N(C)C)c1)c1c(N)n(Cc2ccccc2)c(=O)[nH]c1=O,-,.,-,-,-,-,.,.,
CNC(=O)c1ccc(Nc2nnc(-c3ccc(C(N)=O)cc3)c3ccccc23)cc1,-,-,-,-,-,132.8,-,108.3,
